From PubChem BioAssay
Activity calls are given as the source filed them.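 How the source made its calls, unless noted: active means viability at or below 30% in both replicate assays; inconclusive means viability at or below 30% in just one of the two assays; inactive means the rest.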

Key:
[1] = reducers of endogenous Her2 protein level, primary screen, SKBR3 breast tumor cells, AlphaScreen, ATP viability (AID 461;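 active means Her2 level under about 52% in both replicate screens, with viability over 70% of control, limit read from the data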;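 on Her2 level: lower value means less Her2 protein in the cells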;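 on viability: percent of carrier control wells set as 100% viability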); settings: 18-24 h, measured here: SKBR3 viability, ATP luminescence, at 10 µM
[2] = target: Receptor tyrosine-protein kinase erbB-2 (Homo sapiens) (UniProt P04626); experiment: as above; settings: 18-24 h, at 10 µM, stronger effect = lower value
Chain of Receptor tyrosine-protein kinase erbB-2 (Homo sapiens) (P04626 whole entry, looked up): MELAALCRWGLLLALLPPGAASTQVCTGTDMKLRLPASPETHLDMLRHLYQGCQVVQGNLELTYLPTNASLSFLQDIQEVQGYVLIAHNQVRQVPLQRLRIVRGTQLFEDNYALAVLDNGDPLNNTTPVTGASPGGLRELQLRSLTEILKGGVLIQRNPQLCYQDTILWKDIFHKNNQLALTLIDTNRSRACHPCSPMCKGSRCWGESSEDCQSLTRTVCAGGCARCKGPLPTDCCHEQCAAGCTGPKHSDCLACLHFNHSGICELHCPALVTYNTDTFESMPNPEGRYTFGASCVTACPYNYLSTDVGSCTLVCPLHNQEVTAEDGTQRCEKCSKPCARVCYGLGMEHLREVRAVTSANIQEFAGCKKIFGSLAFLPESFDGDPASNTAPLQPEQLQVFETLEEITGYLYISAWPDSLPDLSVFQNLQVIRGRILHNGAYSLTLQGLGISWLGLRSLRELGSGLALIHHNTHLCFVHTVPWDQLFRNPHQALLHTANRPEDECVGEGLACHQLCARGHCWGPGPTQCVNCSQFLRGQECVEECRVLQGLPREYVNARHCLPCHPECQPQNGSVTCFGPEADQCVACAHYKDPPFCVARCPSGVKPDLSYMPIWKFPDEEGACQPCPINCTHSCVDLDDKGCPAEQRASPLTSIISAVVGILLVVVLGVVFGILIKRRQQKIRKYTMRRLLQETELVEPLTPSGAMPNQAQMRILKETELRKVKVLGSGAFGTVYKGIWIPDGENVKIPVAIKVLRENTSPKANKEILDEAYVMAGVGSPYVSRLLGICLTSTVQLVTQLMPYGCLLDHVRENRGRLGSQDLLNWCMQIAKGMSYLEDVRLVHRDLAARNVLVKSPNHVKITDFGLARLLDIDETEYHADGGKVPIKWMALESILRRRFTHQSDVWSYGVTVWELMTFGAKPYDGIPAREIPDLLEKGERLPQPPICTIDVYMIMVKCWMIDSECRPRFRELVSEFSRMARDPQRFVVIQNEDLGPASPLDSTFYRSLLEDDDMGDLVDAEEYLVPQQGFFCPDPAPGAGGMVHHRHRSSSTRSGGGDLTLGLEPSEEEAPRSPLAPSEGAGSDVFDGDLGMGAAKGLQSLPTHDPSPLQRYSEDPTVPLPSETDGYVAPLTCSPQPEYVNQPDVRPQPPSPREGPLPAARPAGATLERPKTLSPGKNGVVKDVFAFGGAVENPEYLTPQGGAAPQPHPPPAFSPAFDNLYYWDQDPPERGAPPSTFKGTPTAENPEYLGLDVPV

[3] = SK-BR-3 cell growth inhibitors, pilot screen, 24 h, human (AID 572;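 active means viability at or below 10% of carrier control in both of two separate runs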;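 further: compound exposure lasted between 18 and 24 h rather than exactly 24 h; 100% = carrier-treated control wells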); settings: SK-BR-3 viability, CellTiter-Glo luminescence, at 10 µM, stronger effect = lower value
[4] = HUVEC growth inhibition – cell-based, human, primary screen (AID 575); settings: HUVEC proliferation, CellTiter-Glo luminescence, 72 h; at 10 µM; stronger effect = lower value;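 further: 100% = median of untreated cell wells with 0.1% DMSO on each plate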
[5] = growth inhibitors of H69AR lung tumor, primary screen, human, duplicate replicates (AID 580;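 active means viability at or under a set limit in both replicates, limit being median viability minus 3 SD, cut at about 48% in these data, passing the limit was not always enough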;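 further: 100% = mean luminescence of untreated wells and 0% = no signal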); settings: H69AR lung tumor cells viability, ATP luminescence, 72 h; at 10 µM; stronger effect = lower value
[6] = reversal of MRP1-mediated doxorubicin resistance, pilot screen, H69AR cells, doxorubicin co-treatment (AID 601;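 active means viability loss from added drug above about 55%, and viability with drug at most 40%, in both replicates, limit read from the data, passing the limit was not always enough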); settings: CellTiter-Glo, 72 h, at 10 µM; for differential viability (reversal): stronger effect = higher value
[7] = 384-well plate pilot, post-Golgi transport modulator project, inhibition of yeast transport mutant growth (AID 636; in the data active means inhibition above about 31%); settings: absorbance 615 nm, about 18 h, stronger effect = higher value
[8] = growth suppression of yeast trafficking mutant, preliminary HTS, modulators of trafficking downstream of Golgi apparatus project, 1536-format plate, OD 615 nm (AID 637; in the data active means inhibition above about 30%); settings: yeast transport mutant growth, absorbance 615 nm, 18 h; stronger effect = higher value
[9] = H69AR cells + 2 uM doxorubicin, measured here: viability with 2 uM doxorubicin, stronger effect = lower value
[10] = H69AR cells, compound alone cytotoxicity

SMILES: Nc1nonc1-n1nnc(C(=O)c2ccccc2)c1-c1ccccc1
- viability [1]: 96.5%
- Her2 level [2]: 100% (inactive)
- viability [3]: 96.5% (inactive)
- viability [4]: 63.6% (inactive)
- viability [5]: 99.4% (inactive)
- differential viability (reversal) ([6]; H69AR cells + 2 uM doxorubicin): 7.96% (inactive)
- viability [6, 9]: 91.4%
- viability [6, 10]: 99.4%
- inhibition [7]: -6.58% (inactive)
- inhibition [8]: 6.03% (inactive)

SMILES: CC(CN1CCCCC1)OC(=O)c1ccc2c(c1)OCO2 (stereo not given)
- viability [1]: 104%
- Her2 level [2]: 96% (inactive)
- viability [3]: 104% (inactive)
- viability [4]: 99.1% (inactive)
- viability [5]: 94.1% (inactive)
- differential viability (reversal) ([6]; H69AR cells + 2 uM doxorubicin): 7.31% (inactive)
- viability [6, 9]: 86.8%
- viability [6, 10]: 94.1%
- inhibition [7]: -4.4% (inactive)
- inhibition [8]: 6.72% (inactive)

SMILES: O=C1C2C3C=CC(C3=C3CCCCC3)C2C(=O)N1c1ccccc1 (stereo not given)
- viability [1]: 131%
- Her2 level [2]: 89.5% (inactive)
- viability [3]: 131% (inactive)
- viability [4]: 103% (inactive)
- viability [5]: 95.8% (inactive)
- differential viability (reversal) ([6]; H69AR cells + 2 uM doxorubicin): 1.16% (inactive)
- viability [6, 9]: 94.7%
- viability [6, 10]: 95.8%
- inhibition [7]: -3.12% (inactive)
- inhibition [8]: -2.06% (inactive)

SMILES: CCOc1ccc2c(c1)n(CO)c(=S)n2CO
- viability [1]: 107%
- Her2 level [2]: 74% (inactive)
- viability [3]: 107% (inactive)
- viability [4]: 83.6% (inactive)
- viability [5]: 89.6% (inactive)
- differential viability (reversal) ([6]; H69AR cells + 2 uM doxorubicin): 2.06% (inactive)
- viability [6, 9]: 87.5%
- viability [6, 10]: 89.6%
- inhibition [7]: -2.53% (inactive)
- inhibition [8]: 0.81% (inactive)

SMILES: N#CC(C(=O)Nc1ccc(Cl)c(Cl)c1)=C1Nc2ccccc2N1
- viability [1]: 90.5%
- Her2 level [2]: 72.5% (inactive)
- viability [3]: 90.5% (inactive)
- viability [4]: 36% (inactive)
- viability [5]: 13.5% (active)
- differential viability (reversal) ([6]; H69AR cells + 2 uM doxorubicin): -10.8% (inactive)
- viability [6, 9]: 24.3%
- viability [6, 10]: 13.5%
- inhibition [7]: -0.66% (inactive)
- inhibition [8]: -1.61% (inactive)

SMILES: CC(=O)N(CCc1ccccc1C)Cc1cc2cc3c(cc2[nH]c1=O)OCO3
- viability [1]: 99%
- Her2 level [2]: 85.5% (inactive)
- viability [3]: 99% (inactive)
- viability [4]: 90.1% (inactive)
- viability [5]: 91.2% (inactive)
- differential viability (reversal) ([6]; H69AR cells + 2 uM doxorubicin): -2.76% (inactive)
- viability [6, 9]: 93.9%
- viability [6, 10]: 91.2%
- inhibition [7]: -2.03% (inactive)
- inhibition [8]: 4.44% (inactive)

SMILES: CCOc1ccc(N(CC(=O)NCC2CCCO2)S(=O)(=O)c2ccc(OC)c(OC)c2)cc1 (stereo not given)
- viability [1]: 105%
- Her2 level [2]: 98.5% (inactive)
- viability [3]: 105% (inactive)
- viability [4]: 118% (inactive)
- viability [5]: 116% (inactive)
- differential viability (reversal) ([6]; H69AR cells + 2 uM doxorubicin): 19.2% (inactive)
- viability [6, 9]: 96.3%
- viability [6, 10]: 116%
- inhibition [7]: -4% (inactive)
- inhibition [8]: -5.97% (inactive)

SMILES: CN(C)S(=O)(=O)c1ccc(C(=O)N2CCCC2c2nc3ccccc3s2)cc1 (stereo not given)
- viability [1]: 98%
- Her2 level [2]: 127% (inactive)
- viability [3]: 98% (inactive)
- viability [4]: 91.1% (inactive)
- viability [5]: 94.9% (inactive)
- differential viability (reversal) ([6]; H69AR cells + 2 uM doxorubicin): 1.97% (inactive)
- viability [6, 9]: 92.9%
- viability [6, 10]: 94.9%
- inhibition [7]: -1.49% (inactive)
- inhibition [8]: 3.93% (inactive)

SMILES: CCC(C(=O)Nc1ncccn1)(C(F)(F)F)C(F)(F)F
- viability [1]: 86.5%
- Her2 level [2]: 99% (inactive)
- viability [3]: 86.5% (inactive)
- viability [4]: 95.7% (inactive)
- viability [5]: 103% (inactive)
- differential viability (reversal) ([6]; H69AR cells + 2 uM doxorubicin): 8.62% (inactive)
- viability [6, 9]: 94.6%
- viability [6, 10]: 103%
- inhibition [7]: 0.27% (inactive)
- inhibition [8]: 0.82% (inactive)

SMILES: Cc1nc(C)c2c(c1C(F)(F)F)-c1ccccc1C2(F)F
- viability [1]: 98%
- Her2 level [2]: 98% (inactive)
- viability [3]: 98% (inactive)
- viability [4]: 102% (inactive)
- viability [5]: 105% (inactive)
- differential viability (reversal) ([6]; H69AR cells + 2 uM doxorubicin): 16.4% (inactive)
- viability [6, 9]: 88.9%
- viability [6, 10]: 105%
- inhibition [7]: -4.4% (inactive)
- inhibition [8]: -5.08% (inactive)

SMILES: COc1ccccc1NC(=O)CSc1nnc(-c2ccncc2)o1
- viability [1]: 108%
- Her2 level [2]: 96% (inactive)
- viability [3]: 108% (inactive)
- viability [4]: 111% (inactive)
- viability [5]: 93.8% (inactive)
- differential viability (reversal) ([6]; H69AR cells + 2 uM doxorubicin): 2.67% (inactive)
- viability [6, 9]: 91.2%
- viability [6, 10]: 93.8%
- inhibition [7]: 0.91% (inactive)
- inhibition [8]: -4.33% (inactive)

SMILES: CN(C(=O)c1ccc(S(=O)(=O)NC2CCCC2)cc1)C1CCCCC1
- viability [1]: 101%
- Her2 level [2]: 87% (inactive)
- viability [3]: 101% (inactive)
- viability [4]: 103% (inactive)
- viability [5]: 102% (inactive)
- differential viability (reversal) ([6]; H69AR cells + 2 uM doxorubicin): 9.82% (inactive)
- viability [6, 9]: 92.3%
- viability [6, 10]: 102%
- inhibition [7]: -3.38% (inactive)
- inhibition [8]: -7.54% (inactive)

SMILES: CCCNC(=O)C1=C(C)C(=O)OC12CCC(C)CC2 (stereo not given)
- viability [1]: 94.5%
- Her2 level [2]: 102% (inactive)
- viability [3]: 94.5% (inactive)
- viability [4]: 87.2% (inactive)
- viability [5]: 95.3% (inactive)
- differential viability (reversal) ([6]; H69AR cells + 2 uM doxorubicin): 5.14% (inactive)
- viability [6, 9]: 90.2%
- viability [6, 10]: 95.3%
- inhibition [7]: 2.27% (inactive)
- inhibition [8]: 3.61% (inactive)

SMILES: CCn1ncc(C2=NOC(C(=O)N3CCC(C(N)=O)CC3)C2)c1C (stereo not given)
- viability [1]: 104%
- Her2 level [2]: 106% (inactive)
- viability [3]: 104% (inactive)
- viability [4]: 98.6% (inactive)
- viability [5]: 101% (inactive)
- differential viability (reversal) ([6]; H69AR cells + 2 uM doxorubicin): -2.31% (inactive)
- viability [6, 9]: 103%
- viability [6, 10]: 101%
- inhibition [7]: -1.05% (inactive)
- inhibition [8]: 15.2% (inactive)

SMILES: Cc1ccc(C)c(-n2c(Cc3cc(=O)[nH]c(=O)[nH]3)nnc2SCC(=O)NCc2ccco2)c1
- viability [1]: 131%
- Her2 level [2]: 142% (inactive)
- viability [3]: 131% (inactive)
- viability [4]: 100% (inactive)
- viability [5]: 102% (inactive)
- differential viability (reversal) ([6]; H69AR cells + 2 uM doxorubicin): 13.3% (inactive)
- viability [6, 9]: 89%
- viability [6, 10]: 102%
- inhibition [7]: -6% (inactive)
- inhibition [8]: -5% (inactive)

SMILES: O=S(=O)(Cc1ccccc1)N1CCN(Cc2ccccc2)CC1
- viability [1]: 84.5%
- Her2 level [2]: 109% (inactive)
- viability [3]: 84.5% (inactive)
- viability [4]: 87.3% (inactive)
- viability [5]: 95.5% (inactive)
- differential viability (reversal) ([6]; H69AR cells + 2 uM doxorubicin): 15.5% (inactive)
- viability [6, 9]: 79.9%
- viability [6, 10]: 95.5%
- inhibition [7]: -0.13% (inactive)
- inhibition [8]: 0.95% (inactive)
